Publication PMC5540273 (PLoS ONE, 2017)
Like-named read-outs stand apart in the source and are kept apart here.

Assays:
AAK1 = conditions: n = 1
ABL1-nonphosphorylated = conditions: concentration: 1 μM,replicates: in singlicate; n = 1
ABL1-phosphorylated = conditions: concentration: 1 μM,replicates: in singlicate; n = 1
ABL2 = conditions: concentration: 1 μM,replicates: in singlicate; n = 1
ACVR1B = conditions: concentration: 1 μM,replicates: in singlicate; n = 1
ACVR1 = conditions: concentration: 1 μM,replicates: in singlicate; n = 1
ACVR2A = conditions: concentration: 1 μM,replicates: in singlicate; n = 1
ACVR2B = conditions: concentration: 1 μM,replicates: in singlicate; n = 1
ACVRL1 = conditions: concentration: 1 μM,replicates: in singlicate; n = 1
ADCK3 = tested on: T1, ADCK3; conditions: concentration: 1 μM,replicates: in singlicate; n = 1
T1 construct: gene CABC1

[1] = concentration: 1 μM,replicates: in singlicate
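Also: KINOMEscan kinase panel screen.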

Compound | %Inh (AAK1; [1]) | %Inh (ABL1-nonphosphorylated) | %Inh (ABL1-phosphorylated) | %Inh (ABL2) | %Inh (ACVR1B) | %Inh (ACVR1) | %Inh (ACVR2A) | %Inh (ACVR2B) | %Inh (ACVRL1) | %Inh (ADCK3) | %Inh (AAK1; 1 µM)
O=C(Nc1cccc(Oc2ccc3nccn3n2)c1)Nc1cccc(C(F)(F)F)c1 | 0% | 98.2% | 15% | 71% | 0% | 0% | 22% | 9% | 0% | 0% | –
Cc1ccc(CC(=O)N2CCc3cc(-c4cn(C)c5ncnc(N)c45)ccc32)cc1 [GSK2634758] | 33% | 42% | 5% | 24% | 20% | 0% | 0% | 0% | 0% | 6% | –
O=C(Nc1cccc(C(F)(F)F)c1)c1cccc(Oc2ccc3nccn3n2)c1 | 0% | 98.5% | 17% | 76% | 0% | 0% | 24% | 8% | 0% | 14% | –
Cc1ccc2c(-c3ccnc(Nc4ccc(C(F)(F)F)cc4)n3)cnn2n1 [GW819776] | 12% | 36% | 28% | 1% | 11% | 0% | 0% | 0% | 0% | 5% | –
Cc1cccc(-c2nc(Nc3ccncc3)c3sccc3n2)n1 [GW869641] | 25% | 0% | 16% | 0% | 96.5% | 0% | 42% | 41% | 14% | 0% | –
Cc1n[nH]c2cc(Nc3ccnc(Nc4cccc(CN5CCOCC5)c4)n3)ccc12 [GW682569] | 71% | 22% | 26% | 23% | 36% | 85% | 0% | 39% | 17% | 19% | –
CN(c1ccccc1CNc1nc(Nc2ccc3c(c2)CC(=O)N3)ncc1C(F)(F)F)S(C)(=O)=O | 10% | 25% | 7% | 5% | 28% | 0% | 0% | 0% | 0% | 0% | –
Cn1cc(-c2cccc3c(N)c(C(N)=O)nnc23)cn1 | 36% | 24% | 0% | 9% | 28% | 63% | 27% | 29% | 3% | 15% | –
COc1cccc(C2=C(Nc3cccc(Cl)c3)C(=O)NC2=O)c1 [SB-341556] | 0% | 0% | 21% | 8% | 0% | 65% | 0% | 0% | 0% | 24% | –
Cl.Cl.NC[C@H](CC1CCCCC1)NC(=O)c1ccc(-c2ccnc3[nH]ccc23)s1 [GSK1581428] | – | 0% | 0% | 8% | 0% | 5% | 61% | 0% | 0% | 13% | 75%
NC(=O)Nc1sc(-c2ccc(F)cc2)cc1C(N)=O [GW789449] | 60% | 49% | 0% | 3% | 5% | 0% | 31% | 28% | 0% | 5% | –
O=C1NCCc2[nH]c(-c3ccncc3)cc21 | 77% | 31% | 0% | 0% | 40% | 14% | 40% | 70% | 19% | 33% | –
COc1cc2c(Nc3ccc(NC(=O)c4ccccc4)cc3)ncnc2cc1OCCCN1CCOCC1 [GSK301329] | 0% | 16% | 0% | 20% | 0% | 0% | 0% | 0% | 0% | 10% | –
CC(=O)Nc1ccc(-c2cc3ncnc(SCC(=O)O)c3s2)cc1 | 44% | 15% | 3% | 8% | 2% | 0% | 4% | 30% | 27% | 0% | –
C[C@@H]1CCN(C(=O)N2CCCC2)C[C@@H]1N(C)c1ncnc2[nH]ccc12 | 31% | 51% | 9% | 0% | 1% | 0% | 3% | 0% | 0% | 7% | –
CN(c1cccc(CNc2nc(Nc3ccc4c(c3)CC(=O)N4)ncc2C(F)(F)F)c1)S(C)(=O)=O | 51% | 46% | 3% | 16% | 0% | 0% | 0% | 0% | 0% | 0% | –
O=C(NCC1CC1)c1ccc(-c2cc(C(=O)NC3CC3)ccc2F)cc1 [GW810445] | 0% | 0% | 10% | 3% | 0% | 0% | 0% | 6% | 0% | 0% | –

Compound | %Inh (AAK1; [1]) | %Inh (ABL1-nonphosphorylated) | %Inh (ABL1-phosphorylated) | %Inh (ABL2) | %Inh (ACVR1B) | %Inh (ACVR1) | %Inh (ACVR2A) | %Inh (ACVR2B) | %Inh (ACVRL1) | %Inh (ADCK3) | %Inh (AAK1; 1 µM)
CS(=O)c1ccc(-c2coc3ccc(-c4n[nH]c(=O)o4)cc23)cc1 (stereo not drawn) | 21% | 35% | 3% | 0% | 14% | 0% | 8% | 19% | 0% | 0% | –
C[C@@H](Oc1cc(-n2cnc3cc(-c4ccncc4)ccc32)sc1C(N)=O)c1ccccc1Cl [GSK479719] | 61% | 0% | 25% | 22% | 0% | 10% | 0% | 0% | 0% | 12% | –
CC(C)S(=O)(=O)N1CCN(Cc2ccc3c(c2)nc(NC(=O)c2ccsc2)n3C[C@H](O)c2ccccc2)CC1 [GW635815] | 38% | 0% | 2% | 22% | 15% | 0% | 0% | 0% | 0% | 0% | –
O=c1[nH]cc(-c2ccc(O)cc2)c2sc(-c3ccncc3)cc12 [GSK1033723] | 26% | 0% | 0% | 0% | 0% | 0% | 0% | 0% | 0% | 34% | –
CC(=O)c1c(-c2ccncc2)[nH]c(-c2ccncc2)c1C [GW493036] | 14% | 0% | 0% | 7% | 0% | 7% | 0% | 17% | 0% | 4% | –
CC(=O)Nc1nc2cnc(Nc3cc(NC(=O)c4cccc(CC(C)(C)C#N)c4)ccc3C)nc2s1 | 23% | 99.7% | 50% | 61% | 0% | 0% | 11% | 0% | 0% | 3% | –
Cl.c1ccc(Oc2ccc(Nc3ccnc4cc(-c5ccc(CN6CCNCC6)o5)ccc34)cc2)nc1 [GW567142] | 2% | 99.7% | 84% | 42% | 0% | 0% | 0% | 41% | 0% | 0% | –
Nc1nccc(-c2ccc3c(N)n[nH]c3c2)n1 [GSK1034945] | 65% | 0% | 0% | 9% | 0% | 0% | 0% | 44% | 0% | 1% | –
Cn1ccc2ncnc(Oc3ccc(NC(=O)Nc4ccnc(C(F)(F)F)c4)c(Cl)c3)c21 | 18% | 68% | 10% | 5% | 0% | 11% | 4% | 13% | 63% | 0% | –
COC(=O)c1cccc(NC(=O)NC2CCN(c3ccnc(Nc4cc(OC)c(OC)c(OC)c4)n3)C2)c1 (stereo not drawn) [GSK1379767] | 68% | 0% | 0% | 1% | 0% | 33% | 35% | 6% | 0% | 21% | –
CCN1CCN(CCCC(=O)Nc2n[nH]c3nc(-c4ccc(O)cc4)c(Br)cc23)CC1 [SB-731579] | 0% | 64% | 31% | 100% | 0% | 78% | 0% | 2% | 63% | 0% | –
CCn1c(-c2nonc2N)nc2cncc(Br)c21 [SB-738004] | 67% | 0% | 0% | 0% | 30% | 0% | 0% | 9% | 0% | 25% | –
C[C@@H]1CNc2c(sc3ccc4nc(-c5ccncc5)ccc4c23)C(=O)N1 | 49% | 38% | 11% | 0% | 0% | 0% | 1% | 30% | 10% | 0% | –
COc1ccc(Nc2nccc(N3CCC(NC(=O)c4cccc(C#N)c4)C3)n2)cc1 (stereo not drawn) [GSK1379730] | 0% | 0% | 0% | 9% | 4% | 24% | 0% | 0% | 0% | 0% | –
CN(c1ccc2c(c1)nc(NCc1ccc(F)cc1)n2C)c1ccnc(Nc2ccc(CS(C)(=O)=O)cc2)n1.Cl [GW813244] | 30% | 97.2% | 79% | 75% | 3% | 17% | 0% | 0% | 0% | 0% | –
c1ccc(Oc2ccc(Nc3ccnc4ccc(-c5ccccn5)cc34)cc2)cc1 [GW407034] | 13% | 0% | 0% | 17% | 0% | 5% | 6% | 13% | 0% | 12% | –
